In PubChem BioAssay AID624416 (The Scripps Research Institute Molecular Screening Center, 2012):
About 1,500 (0.42%) of roughly 360,000 compounds were called active. Rule as the data show it: active = inhibition above about 8.5%; inactive = the rest. Many of the other results were omitted from the sample, so actives are more common in it than they were.

These compounds were tested on HIV-1 gp120 / PG9 antibody interaction (assay: small molecules engaging PG9 antibody – biochemical, TR-FRET, primary screen (AID 624416)). Details: TR-FRET gp120-PG9 antibody binding; at 6.7 µM; active compounds read high.
For `CN1C(=O)C2CC(O)C(SC3CC4C(=O)N(C)C(=O)C4CC3O)CC2C1=O` (stereo unspecified), the inhibition was 0.46% (inactive).
For `CCOC(=O)c1cccc(NC(=O)CCn2nnc3ccccc32)c1`, the inhibition was 1.35% (inactive).
With `COCCCNC(=O)C[C@H]1C[C@@]2(C(=O)OC)C(=C[C@H](C(C)(C)C)O[C@@H]2C)N(Cc2ccc3c(c2)OCO3)C1=O` the inhibition was 0.35% (inactive).
With `COc1ccc(CCNC(=O)CSc2nc(C)nc3c2oc2ccccc23)cc1OC` the inhibition was -0.52% (inactive).
In the case of `Nc1[nH]c(C(=O)c2ccc(Br)cc2)c(-c2ccc3c(c2)OCO3)c1C(=O)NCCc1c[nH]c2ccccc12`, the inhibition is reported as 0.87% (inactive).
With `Nc1ncnc2c1ncn2[C@@H]1O[C@H](C(=O)N[C@@H](CCc2ccccc2)C(=O)NCC(=O)N2CCOCC2)[C@@H](O)[C@H]1O` the inhibition was -1.35% (inactive).
`COC(=O)c1cc2c(c3c4cc(F)ccc4n(S(=O)(=O)c4ccccc4)c13)C(=O)N(Cc1ccccc1OC)C2` was tested, and the inhibition was 0.8% (inactive).
In the case of `CN1CCCCC(NC(=O)C(C)(C)C)C1=O` (stereo unspecified), the inhibition is reported as -1.72% (inactive).
In the case of `CCCCNC(=O)CSc1nccn1Cc1ccccc1`, the inhibition is reported as 2.29% (inactive).
In the case of `N#C/C=C1\Sc2ccccc2C(=O)N1CC(=O)N1CCN(S(=O)(=O)c2ccccc2)CC1`, the inhibition is reported as 16.5% (active).
In the case of `Cc1ccc(-n2ncc3c(=O)n(-c4ccc(C)c(C)c4)c(-c4ccco4)nc32)cc1`, the inhibition is reported as 9.24% (active).
With `O=C1[C@@H](c2ccccc2)[C@@H](c2ccccc2)N1c1ccccc1` the inhibition was -1.27% (inactive).
With `O=C(COC(=O)Cn1cnc2ccccc21)Nc1cccc2c1C(=O)c1ccccc1C2=O` the inhibition was -1.23% (inactive).
With `COC(=O)Cc1nnn2c1[C@H](C)[C@@H](OC)c1cc(Br)ccc1-2` the inhibition was 0.07% (inactive).
`O=C(CSc1nc(C2CC2)nc2ccccc12)Nc1ccc2c(c1)OCCO2` was tested, and the inhibition was -1.48% (inactive).
In the case of `OC(c1ccccc1)(c1ccccc1)C1CCN(CCCOc2ccc(-c3ccsc3)cc2)CC1`, the inhibition is reported as 1.88% (inactive).
`O=C(NCc1cccnc1)c1cccnc1Sc1ccc(Cl)cc1` was tested, and the inhibition was 0.54% (inactive).
For `O=S1(=O)c2ccc(Br)cc2-n2nncc2CN1Cc1cccc(Cl)c1`, the inhibition was 1.6% (inactive).
In the case of `COc1ccc(C)cc1NC(=O)CSc1ccc(Cl)cc1`, the inhibition is reported as -1.28% (inactive).
For `Clc1cccc2c1C1CC2CCN1Cc1ccccc1` (stereo unspecified), the inhibition was -1.15% (inactive).
In the case of `Cc1cc(OC(=O)NCCc2ccc(F)cc2)ccc1F`, the inhibition is reported as 0.4% (inactive).
`COc1ccc(CNS(=O)(=O)c2cc(Br)ccc2Br)cc1` was tested, and the inhibition was 0.06% (inactive).
In the case of `CCOc1cc(NC(=O)c2ccccc2C(=O)O)c(OCC)cc1NC(=O)c1ccccc1F`, the inhibition is reported as -7.45% (inactive).
In the case of `Cc1ccc(-n2nc(-c3ccco3)cc2C(=O)NCc2cccnc2)cc1`, the inhibition is reported as 1.7% (inactive).
`O=C(O)CCCCCNc1ncnc2ccc(Br)cc12` was tested, and the inhibition was 18.3% (active).
In the case of `Cc1nn(C)cc1CNC(=O)Nc1ccc(Cl)cc1`, the inhibition is reported as -1.07% (inactive).
In the case of `O=C(NCc1ccccc1)[C@@H]1CCCN1C(=O)[C@H]1CCCN1C(=O)c1cccc(Cl)c1`, the inhibition is reported as -0.83% (inactive).
`O=C(N[C@H](C(=O)N1CCC[C@H]1C(=O)NCCc1ccccc1Cl)c1ccccc1)c1ccccc1` was tested, and the inhibition was 1.57% (inactive).
In the case of `O=C(CN1CCCSc2ccccc21)N1CCN(S(=O)(=O)c2cccc(F)c2)CC1`, the inhibition is reported as -0.88% (inactive).
`O=C(Nc1c(Cl)c(C2CC2)nn1-c1ccccc1)C(Cl)(Cl)Cl` was tested, and the inhibition was 0.67% (inactive).
With `Cc1nc2nc(SCC(=O)c3ccccc3)[nH]c2cc1Br` the inhibition was 29.2% (active).
In the case of `CCOC(=O)c1c(C)[nH]c(C(=O)OCC(=O)c2ccc(OC)cc2OC)c1C`, the inhibition is reported as 9.16% (active).
For `COC(=O)C1=C(C)N(Cc2ccccc2C(F)(F)F)C(=NCc2ccc(C(F)(F)F)cc2)NC1c1ccc(F)cc1` (stereo unspecified), the inhibition was -2.66% (inactive).
With `O=C(NCc1ccc2c(c1)OCO2)c1c(O)nc2sccn2c1=O` the inhibition was -1.43% (inactive).
For `COc1cccc(-n2c(SCC(=O)c3c[nH]c4ccccc34)nc3ccccc3c2=O)c1`, the inhibition was 35.5% (active).
With `Cc1ccc2nc(CN(C)C(=O)[C@@H](Cc3ccccc3)NC(=O)[C@H]3O[C@@H](n4ccc(=O)[nH]c4=O)[C@H](O)[C@@H]3O)[nH]c2c1` the inhibition was -1.8% (inactive).
For `COC(=O)c1ccc(NC(=S)NN2CCOCC2)cc1`, the inhibition was -2.64% (inactive).
With `COC(=O)Cc1nnn2c1[C@H](C)[C@H](c1ccccc1[N+](=O)[O-])OCC2` the inhibition was 0.5% (inactive).
With `CC1CCN(S(=O)(=O)c2ccc3[nH]c(=O)ccc3c2)CC1` the inhibition was 0.02% (inactive).
In the case of `COc1ccccc1CCn1cnc(-c2ccccc2)c1C(C)C`, the inhibition is reported as 2.18% (inactive).
In the case of `C=CCN=C1NC(c2ccccc2)C(C(=O)OC)=C(C)N1Cc1ccc(C(F)(F)F)cc1` (stereo unspecified), the inhibition is reported as -0.19% (inactive).
With `CC1(C)Cc2ccccc2/C(=C/C(=O)c2ccccc2)N1` the inhibition was 0.12% (inactive).
In the case of `Cc1ccccc1C(=O)N[C@H](C(=O)N1CCC[C@H]1C(=O)NCc1ccccc1)C(C)C`, the inhibition is reported as -2.77% (inactive).
With `COC(=O)C1=C(C)NC(=S)NC1c1ccc(OC)cc1` (stereo unspecified) the inhibition was -0.48% (inactive).
In the case of `Cc1ccc(C)c(CN2CCC(CNC(=O)C3CCCN(c4ncnc5c4nc4n5CCCCC4)C3)CC2)c1` (stereo unspecified), the inhibition is reported as -0.22% (inactive).
`COC(=O)C1=C(C(=O)OC)C2C=C(C(C)C)C1C(=O)C2(C)O` (stereo unspecified) was tested, and the inhibition was -0.26% (inactive).
With `COC(=O)C1=C(C)N(Cc2ccc(C(F)(F)F)cc2)C(=NCc2ccccc2)NC1c1ccccc1C(F)(F)F` (stereo unspecified) the inhibition was -0.97% (inactive).
With `COc1ccc(S(=O)(=O)N2CCC(C(=O)N3CCCC3)CC2)cc1C` the inhibition was -0.08% (inactive).
For `CC[C@H](NC(=O)[C@H](Cc1ccccc1)NC(=O)[C@H]1O[C@@H](n2cnc3c(=O)[nH]c(N)nc32)[C@H](O)[C@@H]1O)c1ccccc1`, the inhibition was 1.17% (inactive).
In the case of `COc1ccc(SSc2ccc(OC)cc2C(=O)O)c(C(=O)O)c1`, the inhibition is reported as -0.62% (inactive).
For `O=C(N=C1SC2CS(=O)(=O)CC2N1Cc1ccccc1)c1ccccc1` (stereo unspecified), the inhibition was 34% (active).
In the case of `COc1ccc(-c2ccccc2C2Cc3nnccc3CN2C(=O)Nc2ccccc2)cc1` (stereo unspecified), the inhibition is reported as -1.16% (inactive).
`C[C@@H](CN1C2=NC[C@@H](Cc3ccccc3)N2C[C@H]1Cc1ccc(O)cc1)NC(=O)CCC1CCCCC1` was tested, and the inhibition was -0.86% (inactive).
`O=C(O)CCC(=O)Nc1nc2ccc([N+](=O)[O-])cc2s1` was tested, and the inhibition was 9.53% (active).
`CN(C)C(=O)N1CCN(C(=O)[C@@H](Cc2ccccc2)NC(=O)[C@H]2O[C@@H](n3ccc(N)nc3=O)[C@H](O)[C@@H]2O)CC1` was tested, and the inhibition was -2.32% (inactive).
In the case of `Cn1c(SCC(=O)Nc2ccc(Br)cc2F)nnc1-c1ccco1`, the inhibition is reported as 2.43% (inactive).
For `CC(C)OCCCNC(=O)c1cc(Sc2ccc(F)cc2)nc2ccccc12`, the inhibition was 17.2% (active).
With `CCOC(=O)c1c(C)[nH]c(C(=O)COc2ccc3c(c2)OCO3)c1C` the inhibition was 3.13% (inactive).
For `Cc1nc(NC(=O)CCC(=O)O)sc1C(=O)N(C)C`, the inhibition was 0.5% (inactive).
In the case of `Cc1nnc(SCC(=O)NCc2cccs2)[nH]c1=O`, the inhibition is reported as 1.17% (inactive).
`O=C(CN1CCCCCC1)Nc1ccc(S(=O)(=O)N2CCCCC2)cc1` was tested, and the inhibition was -1.07% (inactive).
For `Cc1cccc(Nc2nc3c(S(=O)(=O)c4ccccc4)nnn3c3ccccc23)c1C`, the inhibition was 16.5% (active).
In the case of `O=C(Nc1c(Br)cc2c(c1Br)Cc1cc([N+](=O)[O-])ccc1-2)C(Cl)Cl`, the inhibition is reported as 17.5% (active).
`Cc1[nH]c2ccccc2c1CC(=O)Nc1ccc(Nc2cccnc2)c(-c2cccc(Cl)c2)c1` was tested, and the inhibition was 0.12% (inactive).
With `O=C(OCc1ccccc1F)c1ccc2c(c1)OCCO2` the inhibition was -1.71% (inactive).
With `COCCCNc1nc2c(-c3cccc(C(F)(F)F)c3)nnn2c2ccccc12` the inhibition was 0.39% (inactive).
In the case of `Cc1nc(N2CCN(c3ccccn3)CC2)c2c(C)c(C(=O)Nc3ccc(F)c(Cl)c3)sc2n1`, the inhibition is reported as -0.31% (inactive).
With `O=C(NCc1ccc(Cl)cc1)c1cc2c(nc3sccn32)s1` the inhibition was 28.4% (active).
`CC1Cc2cc(/C(O)=C3\C(=O)C(=O)N(CCN4CCOCC4)C3c3ccccc3F)ccc2O1` (stereo unspecified) was tested, and the inhibition was 13.2% (active).
`O=C(NCc1ccc(Cl)cc1)c1cc(=O)nc2sc(-c3ccccc3)nn12` was tested, and the inhibition was -2.19% (inactive).
`Cc1cc(Br)cn2c(Cc3ccccc3C(F)(F)F)c(-c3ccc(C#N)cc3)nc12` was tested, and the inhibition was 0.29% (inactive).
`COc1ccc(-c2c(C)nn3c(N4CCC(C(=O)N5CCCCC5)CC4)cc(C)nc23)cc1OC` was tested, and the inhibition was 30.3% (active).
For `O=C(Nc1ccccc1F)c1ccccc1-c1ccccc1`, the inhibition was -1.32% (inactive).
For `CCCCNC(=O)c1c[nH]c2ccc(S(=O)(=O)Nc3ccc(OCC)cc3)cc2c1=O`, the inhibition was 2.91% (inactive).
In the case of `COc1ccc(C2=CN(Cc3ccccc3)C(c3ccc(OC)cc3)CC2=O)cc1` (stereo unspecified), the inhibition is reported as 4.38% (inactive).
In the case of `CC(C)(C)c1ccc(S(=O)(=O)NCC2CCN(C(=O)C(=O)c3cc4ccccc4o3)CC2)cc1`, the inhibition is reported as -1.81% (inactive).
`CN[C@H]1C[C@H]2c3[nH]c4c(-c5ccccc5)cccc4c3CCN2C(=O)[C@H]1[C@H](C)O` was tested, and the inhibition was -0.87% (inactive).
With `O=c1[nH]c(-c2ccccc2)cn1C1CCN(Cc2ccc(-c3nc4ccc(F)cc4nc3-c3ccccc3)cc2)CC1` the inhibition was 1.31% (inactive).
For `C=CCn1c(=NC(=O)c2cccs2)sc2cc(NC(C)=O)ccc21`, the inhibition was 10.5% (active).
`COC(=O)c1cc2c(c3c4ccccc4n(S(=O)(=O)c4cccc(C)c4)c13)C(=O)N(Cc1ccccc1)C2` was tested, and the inhibition was 0.57% (inactive).
With `COC(=O)C1=C(C)N(Cc2ccc(F)cc2)C(=S)NC1c1cccc(Cl)c1` (stereo unspecified) the inhibition was -0.02% (inactive).
